Screening results deposited in PubChem by National Center for Advancing Translational Sciences (NCATS).
The list is not random: actives were taken first. Their share in the collection is about 1.2%.
KAT2A inh: blocks human GCN5L2 histone acetyltransferase; Q92830; GCN5L2 HAT assay, ThioGlo1 CoA-SH fluorescence; Potency, µM (doses to about 58.9 µM), without a hit: at the highest dose activity change, negative = inhibition, actives largely listed as inhibitors; actives 0.21% (n = 390,000); AID 504327
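GCN5L2 (20 nM) in 50mM HEPES pH 7.5, 0.1mM EDTA, 0.01% Tween-20 preincubated 15 min with compounds at room temperature. Reaction started with H3(1-25) 75uM, acetyl-CoA 70uM, ThioGlo1 50uM; CoA-thiol fluorescence (Ex340/Em540) read at 0 and 20 min.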
TR SRC2 fluor cs: Texas Red fluorescence interference in TRb-SRC2 counter-screen; actives 0.29% (n = 280,000); Potency, µM (top dose mostly 106 µM), for the others: at the top dose fluorescence change, negative = quenching; TRb/SRC2 Texas Red total fluorescence interference; AID 1479; active means well fitted curve in either direction with a large enough effect; inconclusive means small, poorly fitted or top-dose-only effect
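Human TRb ligand-binding domain at 0.6 uM with 20 nM Texas Red SRC2 peptide in Tris buffer containing 1 uM T3 and 5% DMSO, incubated with compound 5 h at ambient temperature. Total fluorescence (555/632 nm) calculated as parallel + 2 × perpendicular.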
TRb-SRC2 inh: TRbeta-SRC2 interaction inhibition; TRbeta-SRC2 peptide binding, fluorescence polarization; receptor liganded with 1 µM T3; Potency, µM (top dose mostly 106 µM), for inactives: at the highest dose activity change, negative = inhibition, usual class: inhibitors; AID 1469; actives 0.065% (n = 280,000);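 further: plate controls were bound peptide for no effect and peptide without receptor for full effect; nearly all actives have a fitted effect of over 50% in size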
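Fluorescence polarization of 20 nM Texas Red SRC2 peptide with 0.6 uM human TRb ligand-binding domain, in Tris buffer with 1uM T3 and 5% DMSO. Incubated 5 hr ambient; normalized to unbound and bound controls.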
RGS12 GoLoco inh: blocks human Gai1 binding to RGS12 GoLoco peptide, red readout | actives 0.44% (n = 230,000) | AID 880 | Gai1:RGS12 GoLoco peptide FP, rhodamine, 10 min | Potency, µM (doses to about 61.6 µM), for inactives: at the top dose activity, negative = inhibition, usual class: inhibitors; active means well fitted inhibition curve with a large enough effect, not every such curve was filed as active; inactive means no such curve, though single readings can be large or run the other way; further: nearly all actives have a fitted effect of over 30% in size
Target sequence (P63096 whole entry, looked up): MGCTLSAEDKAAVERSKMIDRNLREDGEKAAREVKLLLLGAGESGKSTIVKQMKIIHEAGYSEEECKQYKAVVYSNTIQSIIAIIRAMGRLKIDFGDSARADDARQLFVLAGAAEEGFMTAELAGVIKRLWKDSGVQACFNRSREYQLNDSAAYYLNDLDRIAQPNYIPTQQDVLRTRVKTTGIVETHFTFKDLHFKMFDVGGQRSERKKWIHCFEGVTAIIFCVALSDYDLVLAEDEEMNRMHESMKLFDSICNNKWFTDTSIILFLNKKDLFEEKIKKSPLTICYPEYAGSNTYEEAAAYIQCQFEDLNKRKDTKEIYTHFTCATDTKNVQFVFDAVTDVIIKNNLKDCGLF
VDR inhibitor: blocks the human vitamin D receptor; P11473; VDR-SRC2-3 peptide fluorescence polarization, 2 h; Potency, µM, for inactives: max response, negative = inhibition, usual class: inhibitors; actives 0.93% (n = 400,000); AID 504847
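After 23 nl compound addition and a short centrifugation, plates sat for 2 hours at ambient temperature; polarization of fluorescence then indicated loss of VDR binding to peptide SRC2-3.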
Starred values were filed as active, the others as inactive; ? = inconclusive; nt = not tested or not shown; [ ] = another dose, or the depositor's remark. Unless noted, the call rests on the fitted dose curve; in most records, active means well fitted curve in the direction sought with a large enough effect; inconclusive means small, poorly fitted or top-dose-only effect, or another doubt; inactive means no such curve, though single readings can be large; an effect the other way counts as inactive or inconclusive. Unless noted, on the % scale 0 is the no-effect control and ±100 the full control effect; potency means the concentration at half of the fitted maximal effect.

SMILES	KAT2A inh	TR SRC2 fluor cs	TRb-SRC2 inh	RGS12 GoLoco inh	VDR inhibitor
c1ccc(-c2nc(NCc3cccs3)c3ccccc3n2)cc1	-12%	nt	nt	nt	2%
CC(C)C(O)(C(C)C)C(C)C	nt	nt	nt	1%[14.2 µM]	nt
C[N+](C)(C)c1nc(N)nc2c1ncn2[C@H]1O[C@@H](CO)[C@@H](O)[C@H]1O	nt	nt	nt	5%[14.2 µM]	nt
CC(C)N1C/C(=C/c2ccsc2)C(=O)/C(=C/c2ccsc2)C1	42%	-9%	5%	-8%	16µM*
CCCCOc1ccc(C(=O)N2CCN(CCc3ccncc3)CC2)cc1	-6%	6.3µM*[quencher]	-11%	nt	-8%
NC(C(=O)O)C(O)c1ccc(O)c(O)c1 (configuration not stated)	14µM*	-17%	6%	2%	?
COC(=O)CSc1n[nH]c(=S)s1	-5%	-1%	3%	11%	-2%
Cc1ccc(C)c(S(=O)(=O)NCc2ccncc2)c1	3.2µM*	-2%	-3%	1%	-11%
O=C(O)/C=C/C(=O)Nc1ccc(OC(F)(F)F)cc1	-4%	-6%	-4%	-3%	-2%
COc1cccc(C(=O)Nc2sc3c(c2C(=O)O)CCCC3)c1	?	nt	nt	nt	-15%
COc1ccc(S(=O)(=O)Nc2ccc(-c3cn4c(C)csc4n3)cc2)cc1	-13%	-2%	-4%	nt	-3%
CCOC(=O)c1sc(N2C(=O)C(O)=C(C(=O)c3ccco3)C2c2ccc(C)o2)nc1C (configuration not stated)	-11%	nt	nt	nt	?
O=C(CSc1nc2scc(-c3ccco3)c2c(=O)n1-c1ccccc1)N1CCOCC1	-22%	-1%	-10%	-3%	-16%
CC(=O)c1cc(C)oc1C	nt	-1%	-5%	-1%	nt
CCOC(=O)COc1ccc2ccccc2c1/C=C/[N+](=O)[O-]	-3%	6%	1%	6%	25µM*
COc1ccc(CNC(=O)c2cc(-c3cccs3)nc3ccccc23)c(OC)c1	-6%	0.022µM*[quencher]	-10%	nt	1%
N#C/C(=C\NC(=S)c1ccncc1)c1nc2ccccc2s1	nt	nt	nt	101%[14.2 µM]	nt
CC1=C(C#N)C(=O)NC(=O)/C1=C/c1ccc(-c2ccc(S(N)(=O)=O)cc2)o1	-20%	-1%	-7%	-13%	25µM*
COc1ccccc1N1C(=O)C2C3C=CC(CC3)C2C1=O (configuration not stated)	-2%	nt	nt	nt	-22%
O=C1c2ccccc2C(=O)N1c1ccc(S(=O)(=O)N2CCOCC2)cc1	nt	nt	nt	nt	3%
CS(=O)(=O)N1CCN(c2ccc(NC(=O)C(c3ccccc3)c3ccccc3)cc2)CC1	-3%	-2%	-4%	13%	-4%
C[C@]12CC[C@@H]3c4cc(O)c(O)cc4CC[C@H]3[C@@H]1CC[C@@H]2O	-15%	-3%	-3%	7.9µM*	-17%
Cc1ccc(-c2c(C3C4C=CCCC4(C)C(=O)N3Cc3ccccc3)ccc3ccccc23)cc1 (configuration not stated)	nt	-1%	0%	nt	-11%
Cc1sc2nc(SCc3ccc(C(=O)O)cc3)n(Cc3ccco3)c(=O)c2c1C	-2%	-3%	1%	0%	89µM*
CCc1ccc(C(=O)c2cnc3ccc(F)cc3c2S(=O)(=O)c2ccccc2)cc1	-10%	25µM*[quencher]	-10%	nt	-11%
SMILES	KAT2A inh	TR SRC2 fluor cs	TRb-SRC2 inh	RGS12 GoLoco inh	VDR inhibitor
O=C(NCC(c1cccnc1)N1CCc2ccccc2C1)C(=O)Nc1ccc(F)cc1F (configuration not stated)	0%	2.8µM*[quencher]	?	nt	6%
COC(=O)N1C(=O)[C@](Cc2ccccc2)(c2ccccc2)N1C(=O)OC	1%	nt	nt	nt	89µM*
COc1ccc(/C=C/c2ccccc2)cc1C1C2C=CCCC2(C)C(=O)N1Cc1ccccc1 (configuration not stated)	nt	-1%	7%	nt	-28%
Cc1ccc(-c2ccc(/C=C3\SC(N4CCOCC4)=NC3=O)o2)cc1	-11%	-7%	-4%	-2%	-2%
CCCN1CNc2c(c(=O)[nH]c(=S)n2CCc2ccc(Cl)cc2Cl)C1	nt	nt	nt	nt	-29%
CCCCC(NC(=O)COc1cc2c(c3oc(=O)cc(C)c13)CCC(C)(C)O2)C(=O)O (configuration not stated)	35µM*	nt	nt	nt	10%
O=C(O)C1CCC(NSc2ccccc2[N+](=O)[O-])CC1 (configuration not stated)	-3%	-1%	-1%	-1%	28µM*
O=C(CCCCCCCC(=O)c1ccccc1)c1ccccc1	2%	-5%	-5%	12%	0%
N#CC(C#N)=C1C=C2C=C(N3CCCCCC3)CCC2CC1 (configuration not stated)	-8%	10%	-5%	-115%	-18%
Cc1noc(C)c1-c1nccc(NC2CC2)n1	?	nt	nt	-2%	50µM*
Cc1ccc(NC(=O)CSc2nnc(-c3cccnc3)s2)cc1	0%	0.32µM*[quencher]	?	-2%	1%
O=[N+]([O-])/C=C\c1ccc(N2CCOCC2)cc1	nt	nt	nt	nt	25µM*
Cc1nc(NC(=O)CCc2ccccc2)sc1C	-20%	nt	nt	nt	89µM*
COc1ccc(Nc2cccccc2=O)cc1	-10%	2%	0%	1%	-1%
CCOC(=O)c1c(NC(=O)Nc2ccc(Cl)cc2)sc(C)c1C	-17%	4%	6%	-11%	-3%
COc1ccc(NS(=O)(=O)c2ccc(F)c(Cl)c2)cn1	-4%	nt	nt	nt	79µM*
O=c1c2cc(N3CCOCC3)ccc2[nH]c(=S)n1Cc1ccco1	?	-5%	-8%	-10%	79µM*
CC1(C)CCC[C@@](C)([C@H]2CC[C@]3(C)[C@@H]2[C@H](O)CC2[C@@]4(C)CC[C@H](O)C(C)(C)[C@@H]4[C@@H](O)C[C@]23C)O1 (some centres not stated)	0%	0%	5%	nt	-6%
C=CC1=C(C(=O)O)N2C(=O)[C@@H](NC(=O)/C(=N\O)c3csc(N)n3)[C@H]2SC1 (stereo in doubt)	nt	nt	nt	nt	-4%
O=C1C(=O)c2ccccc2C(O)=C1CC=C(Cl)Cl	nt	nt	nt	nt	-29%
Oc1ccc(N=Cc2ccc(-c3cccs3)s2)cc1	?	9%	32µM*	-25%	79µM*
CC[C@H](C)[C@H](N)C(=O)N[C@H](C(=O)N[C@@H](CO)C(=O)N[C@@H](C)C(=O)N[C@H](C(=O)N[C@H](C(=O)NCC(=O)N[C@H](C(=O)N[C@@H](CC(C)C)C(=O)O)[C@@H](C)CC)C(C)C)C(C)C)[C@@H](C)CC	-3%	-1%	-6%	nt	2%
C#CCn1c(=O)c2c(nc(/C=C/c3cccc(OC)c3)n2C)n(CCCOP(=O)(O)O)c1=O	0%	-5%	-1%	nt	-12%
C=CCOc1ccccc1/C=c1\sc2nc(=O)c(C)nn2c1=O	-13%	-3%	-5%	22%	71µM*
O=C(O)CCN1C(=O)/C(=C2\C(=O)N(Cc3ccccc3Cl)c3ccccc32)SC1=S	5%	nt	nt	nt	nt
CC(=O)NC1=C(Nc2ccc(N(C)C)cc2)C(=O)c2ccccc2C1=O	0%	nt	nt	nt	50µM*
